Several values for one entry are separate records, joined by “and”; a condition that tells them apart may be missing. Equal entries are not always repeated. Inconclusive results are not listed. Some structures have more than one record in an assay (separate samples or runs), and their calls can disagree. Activity calls are given as the source filed them. Unless noted, calls follow the shape of the dose curve; as a rule, active = well fitted curve in the direction sought with a large enough effect in the repeat runs; inconclusive = weak or mixed curves; inactive = no such curve, though single readings can be large; an effect the other way counts as inactive or inconclusive.
Columns and labels:
[1] = biological target: Thyrotropin receptor (Homo sapiens) (UniProt P16473); experiment: qHTS assay to identify small molecule antagonists of the thyroid stimulating hormone receptor (TSHR) signaling pathway (AID 1259385; calls by dose curve; also: nearly all actives have a fitted effect of over 20% in size)
Thyrotropin receptor (Homo sapiens), sequence (P16473 whole entry, looked up): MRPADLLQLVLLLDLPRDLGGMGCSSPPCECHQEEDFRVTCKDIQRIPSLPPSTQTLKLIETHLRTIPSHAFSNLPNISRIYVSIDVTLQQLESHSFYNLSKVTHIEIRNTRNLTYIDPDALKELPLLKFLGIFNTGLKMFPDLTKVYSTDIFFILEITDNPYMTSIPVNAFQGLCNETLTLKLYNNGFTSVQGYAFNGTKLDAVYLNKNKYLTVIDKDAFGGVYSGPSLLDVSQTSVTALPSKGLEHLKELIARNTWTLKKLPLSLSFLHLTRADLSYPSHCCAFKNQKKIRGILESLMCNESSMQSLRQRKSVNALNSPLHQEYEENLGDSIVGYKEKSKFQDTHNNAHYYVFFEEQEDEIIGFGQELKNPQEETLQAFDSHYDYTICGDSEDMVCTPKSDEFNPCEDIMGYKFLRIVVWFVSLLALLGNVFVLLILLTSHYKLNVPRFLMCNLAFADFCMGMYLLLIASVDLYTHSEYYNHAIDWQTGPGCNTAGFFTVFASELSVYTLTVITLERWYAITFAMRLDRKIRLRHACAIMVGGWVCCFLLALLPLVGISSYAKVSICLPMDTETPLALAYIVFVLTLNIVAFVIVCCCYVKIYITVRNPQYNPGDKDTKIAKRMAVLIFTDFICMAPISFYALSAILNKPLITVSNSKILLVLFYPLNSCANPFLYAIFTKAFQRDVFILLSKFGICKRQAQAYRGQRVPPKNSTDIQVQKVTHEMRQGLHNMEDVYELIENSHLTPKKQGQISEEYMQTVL
How it was run: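 TSHR-HEK293 cells (800/well) plated 18 h, then compounds with Ro20-1724 and TSH at 1.5 ng/mL final, 30 min at room temperature. cAMP quantified by HTRF (cAMP-d2/anti-cAMP-cryptate, 1 h); 15 concentrations in triplicate.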

[2] = qHTS assay to identify small molecule agonists of the estrogen receptor alpha (ER-alpha) signaling pathway in the presence of an antagonist - cell viability counter screen (AID 1259386);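 also: cells exposed to compounds for 22 h at 37 °C before the viability read; nearly all actives have a fitted effect of over 30% in size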; also: potency is read from the fitted curve at half-maximal effect
How it was run: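 VM7Luc4E2 cells (endogenous full-length ER-alpha, 4×ERE-luciferase) were held 5 days in phenol red-free medium with 10% charcoal-stripped FBS, plated, then given 10.0nM ICI-182,780 and compounds at 15 concentrations for 22hr at 37C; viability read by CellTiter-Fluor fluorescence.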

[3] = qHTS assay to identify small molecule antagonists of the progesterone receptor (PR) signaling pathway - cell viability counter screen (AID 1346798); also: nearly all actives have a fitted effect of over 50% in size; also: potency is read from the fitted curve at half-maximal effect
How it was run: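 HEK293T PR-UAS-bla, 2% charcoal-stripped FBS; 4 hr pre-plate; cpd + R5020, 16 h 37C; LiveBLAzer read first; then CellTiter-Glo 30 min RT, luminescence.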

[4] = qHTS assay to identify small molecule agonists of the progesterone receptor (PR) signaling pathway - cell viability counter screen (AID 1346799; calls by dose curve; also: nearly all actives have a fitted effect of over 45% in size)
How it was run: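 Luminescence from CellTiter-Glo, added after the beta-lactamase FRET read in the same wells, gave cytotoxicity in PR-UAS-bla HEK293T cells treated with compounds for 16 hr at 37C.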

[5] = qHTS assay to identify small molecule antagonists of the TGF-beta/Smad signaling pathway - cell viability counter screen (AID 1346824); also: nearly all actives have a fitted effect of over 50% in size; also: potency is read from the fitted curve at half-maximal effect
How it was run: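 SBE-bla HEK 293T cells, incubated overnight, then compound plus 0.25 ng/mL TGF-beta1 (stock added) for 5 hr at 37 C. Viability was read in the same wells by CellTiter-Glo luminescence after 30 min at room temperature.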

[6] = qHTS assay to identify small molecule agonists of the TGF-beta/Smad signaling pathway - cell viability counter screen (AID 1346829); also: nearly all actives have a fitted effect of over 45% in size; also: potency is read from the fitted curve at half-maximal effect
How it was run: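 Here the cytotoxicity of library compounds is measured in SBE-bla HEK 293T cells treated for 5 hr, using CellTiter-Glo added to wells already read for the beta-lactamase reporter.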

[7] = biological target: Thyrotropin-releasing hormone receptor (Homo sapiens) (UniProt P34981); experiment: qHTS assay to identify small molecule antagonists of the thyrotropin-releasing hormone receptor (TRHR) signaling pathway (AID 1346877; active = well fitted inhibition curve with a large enough effect in the repeat runs, not every such curve was filed as active; also: series mostly up to about 51 µM)
Thyrotropin-releasing hormone receptor (Homo sapiens), sequence (P34981 whole entry, looked up): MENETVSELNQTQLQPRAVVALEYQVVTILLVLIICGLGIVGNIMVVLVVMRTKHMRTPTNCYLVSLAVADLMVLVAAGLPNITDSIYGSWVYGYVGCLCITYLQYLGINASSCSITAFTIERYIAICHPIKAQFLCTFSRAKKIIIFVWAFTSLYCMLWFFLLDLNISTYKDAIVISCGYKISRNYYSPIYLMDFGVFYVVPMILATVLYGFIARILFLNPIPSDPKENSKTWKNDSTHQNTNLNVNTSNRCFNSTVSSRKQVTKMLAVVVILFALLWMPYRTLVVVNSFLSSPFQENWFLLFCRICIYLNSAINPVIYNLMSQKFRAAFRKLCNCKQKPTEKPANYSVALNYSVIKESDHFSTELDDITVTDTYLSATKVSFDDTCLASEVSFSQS
How it was run: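 TRHR-expressing HEK293 cells were seeded, cultured 18 h at 37 °C, then loaded with calcium dye for 2 h. Compounds were pre-incubated 5 min at room temperature before 1 nM TRH (final) was added, and kinetic fluorescence was recorded for 3 min.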

[8] = Caspase-3/7 induction in HepG2 cells by small molecules, qHTS assay (AID 1346978); also: nearly all actives have a fitted effect of over 15% in size
How it was run: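 Wild-type HepG2 cells, 2,000/well, settled 5 hr at 37 C and 5% CO2, then compound-treated for 17 hr; caspase-3/7 activity read by luminescent Caspase-Glo 3/7 after 30 min at room temperature.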

[9] = Caspase-3/7 induction in CHO-K1 cells by small molecules, qHTS cell viability counter screen (AID 1346979); also: nearly all actives have a fitted effect of over 35% in size; also: potency is read from the fitted curve at half-maximal effect
How it was run: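 Cells (CHO-K1, wild type) are plated at 1,500 per well and incubated 5hr. Test compounds in DMSO are then pinned in, followed by 16hr at 37C and 5% CO2. Viability is read by CellTiter-Fluor fluorescence after 1hr.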

[10] = Caspase-3/7 induction in CHO-K1 cells by small molecules, qHTS assay (AID 1346980); also: nearly all actives have a fitted effect of over 15% in size
How it was run: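 Wild-type CHO-K1 cells exposed to compounds for 17hr at 37 C, 5% CO2. Caspase-3/7 activity then measured by Caspase-Glo 3/7 luminescence after 30min at room temperature.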

[11] = biological target: Nuclear receptor subfamily 1 group I member 2 (Homo sapiens) (UniProt O75469); experiment: Human pregnane X receptor (PXR) small molecule agonists, qHTS assay (AID 1346982); also: nearly all actives have a fitted effect of over 35% in size; also: potency is read from the fitted curve at half-maximal effect
Nuclear receptor subfamily 1 group I member 2 (Homo sapiens), sequence (O75469 whole entry, looked up): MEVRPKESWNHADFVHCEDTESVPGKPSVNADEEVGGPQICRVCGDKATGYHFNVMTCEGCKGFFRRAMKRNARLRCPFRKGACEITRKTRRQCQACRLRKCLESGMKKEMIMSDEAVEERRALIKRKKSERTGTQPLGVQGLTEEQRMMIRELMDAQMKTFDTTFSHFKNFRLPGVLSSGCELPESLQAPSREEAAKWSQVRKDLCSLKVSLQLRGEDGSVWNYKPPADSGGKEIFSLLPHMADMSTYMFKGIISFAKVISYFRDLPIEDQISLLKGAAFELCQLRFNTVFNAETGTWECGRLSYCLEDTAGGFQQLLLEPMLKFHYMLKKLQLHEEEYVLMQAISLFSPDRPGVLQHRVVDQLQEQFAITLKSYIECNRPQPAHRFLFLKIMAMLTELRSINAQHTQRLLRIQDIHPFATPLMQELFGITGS
How it was run: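 PXR-Luc HepG2 cells (CYP3A4 promoter-driven luciferase) were seeded in medium with 5% charcoal-stripped FBS, left 5 hr at 37 C, then exposed to compounds in DMSO for 24 hr. Luminescence was read after ONE-Glo addition.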

[12] = biological target: Nuclear receptor subfamily 1 group I member 2 (Rattus norvegicus) (UniProt Q9R1A7); experiment: Rat pregnane X receptor (rPXR) activation by small molecules, qHTS assay (AID 1346983); details: rPXR luciferase reporter cells, One-Glo luminescence, 24 h; stronger effect = higher value; also: nearly all actives have a fitted effect of over 20% in size
Nuclear receptor subfamily 1 group I member 2 (Rattus norvegicus), sequence (Q9R1A7 whole entry, looked up): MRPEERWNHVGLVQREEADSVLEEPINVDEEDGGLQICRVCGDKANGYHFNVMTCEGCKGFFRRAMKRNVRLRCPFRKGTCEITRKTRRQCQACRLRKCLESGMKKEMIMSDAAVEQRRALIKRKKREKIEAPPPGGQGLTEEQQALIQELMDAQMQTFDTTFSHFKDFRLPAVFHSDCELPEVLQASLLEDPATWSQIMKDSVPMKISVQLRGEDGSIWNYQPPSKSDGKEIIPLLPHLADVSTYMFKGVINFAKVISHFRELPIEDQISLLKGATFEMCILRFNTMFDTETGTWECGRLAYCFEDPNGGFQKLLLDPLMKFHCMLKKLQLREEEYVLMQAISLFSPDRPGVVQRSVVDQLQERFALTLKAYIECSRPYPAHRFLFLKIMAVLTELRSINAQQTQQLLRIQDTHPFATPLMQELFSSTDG
How it was run: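 Cell-based rPXR activation assay: rPXR cells, 2,000 per well, rested 5hr at 37 C, then exposed to compounds in DMSO for 24 hr at 37 C. Luciferase activity read by One-Glo luminescence after 30 min at room temperature.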

[13] = biological target: Nuclear receptor subfamily 1 group I member 2 (Homo sapiens) (UniProt O75469); experiment: Human pregnane X receptor (PXR) activation by small molecules, qHTS assay (AID 1346985); also: nearly all actives have a fitted effect of over 40% in size
How it was run: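 DPX-2 cells (HepG2 co-transfected with a PXR response element and a CYP3A4-promoter luciferase construct) were seeded at 2,000 per well, rested 5 hr at 37C, then exposed to DMSO-dissolved compounds for 24 hr. Activation was read as luciferase luminescence.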

[14] = biological target: Thyrotropin-releasing hormone receptor (Homo sapiens) (UniProt P34981); experiment: qHTS assay to identify small molecule agonists of the thyrotropin-releasing hormone receptor (TRHR) signaling pathway (AID 1346891; calls by dose curve; also: series mostly up to about 58 µM)
How it was run: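 Intracellular calcium rise, read as fluorescence every second for 3 min, served as the agonist signal in dye-loaded HEK293 cells expressing TRHR; each compound ran at 15 concentrations in triplicate.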

[15] = biological target: Progesterone receptor (Homo sapiens) (UniProt P06401); experiment: qHTS assay to identify small molecule agonists of the progesterone receptor (PR) signaling pathway (AID 1346784; calls by dose curve; also: nearly all actives have a fitted effect of over 30% in size)
Progesterone receptor (Homo sapiens), sequence (P06401 whole entry, looked up): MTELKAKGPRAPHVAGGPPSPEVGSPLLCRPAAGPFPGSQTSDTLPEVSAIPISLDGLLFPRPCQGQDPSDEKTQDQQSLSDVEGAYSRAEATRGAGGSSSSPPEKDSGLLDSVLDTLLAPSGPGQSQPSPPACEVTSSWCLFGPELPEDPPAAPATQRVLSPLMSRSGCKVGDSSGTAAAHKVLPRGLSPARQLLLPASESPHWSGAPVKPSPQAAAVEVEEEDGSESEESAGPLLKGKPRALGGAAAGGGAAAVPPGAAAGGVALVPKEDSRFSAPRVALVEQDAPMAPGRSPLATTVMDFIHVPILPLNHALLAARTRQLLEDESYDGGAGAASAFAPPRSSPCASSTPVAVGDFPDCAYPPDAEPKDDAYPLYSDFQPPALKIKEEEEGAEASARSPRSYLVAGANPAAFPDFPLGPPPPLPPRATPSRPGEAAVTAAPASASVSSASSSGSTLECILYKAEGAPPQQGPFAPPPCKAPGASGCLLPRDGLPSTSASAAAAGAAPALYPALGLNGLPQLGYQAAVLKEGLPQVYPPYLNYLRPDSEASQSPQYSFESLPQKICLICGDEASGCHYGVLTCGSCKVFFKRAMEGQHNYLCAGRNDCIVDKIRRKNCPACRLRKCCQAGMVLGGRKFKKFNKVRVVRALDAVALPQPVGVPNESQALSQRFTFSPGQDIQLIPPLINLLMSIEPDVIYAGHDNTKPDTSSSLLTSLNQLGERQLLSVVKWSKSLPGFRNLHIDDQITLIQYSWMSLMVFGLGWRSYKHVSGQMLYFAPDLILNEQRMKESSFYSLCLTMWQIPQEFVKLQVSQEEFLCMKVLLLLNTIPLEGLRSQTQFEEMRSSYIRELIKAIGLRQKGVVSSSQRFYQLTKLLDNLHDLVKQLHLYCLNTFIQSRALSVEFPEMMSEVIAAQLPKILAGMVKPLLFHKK
How it was run: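 Beta-lactamase reporter read-out: after 16 hr compound treatment at 37C and a further 2 hr at room temperature with LiveBLAzer B/G FRET substrate, fluorescence was measured in PR-UAS-bla HEK 293T cells grown in 2% charcoal-stripped serum.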

[16] = biological target: Progesterone receptor (Homo sapiens) (UniProt P06401); experiment: qHTS assay to identify small molecule antagonists of the progesterone receptor (PR) signaling pathway (AID 1346795; active = well fitted inhibition curve with a large enough effect in the signal ratio in the repeat runs, not every such curve was filed as active; the % refers to the signal ratio)
How it was run: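 Read-out is fluorescence from the LiveBLAzer B/G FRET substrate, cleaved by a UAS-controlled beta-lactamase in PR-UAS-bla HEK293T cells after 16 hr exposure to compound plus 1 nM promegestone (final), followed by 2 hr at room temperature.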

[17] = qHTS assay to identify small molecule agonists of the TGF-beta/Smad signaling pathway (AID 1346859; active = well fitted activation curve with a large enough effect in the signal ratio in the repeat runs, not every such curve was filed as active; the % refers to the signal ratio; also: series mostly up to about 77 µM)
How it was run: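 SBE-bla HEK 293T, 4,000 cells/well, plated o/n; cpd in DMSO, 5 hr, 37 C/5% CO2; B/G FRET substrate 2 hr RT; ex 405, em 460/530 nm.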

[18] = Human pregnane X receptor (PXR) small molecule agonists, qHTS cell viability counter screen (AID 1346977); also: nearly all actives have a fitted effect of over 50% in size
How it was run: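 PXR-Luc HepG2, 2,000 cells/well, 5% charcoal-stripped FBS; 5hr settle; cpd 24hr, 37C/5% CO2; CellTiter-Fluor at 23hr, read 1hr later (fluorescence).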

[19] = Caspase-3/7 induction in HepG2 cells by small molecules, qHTS cell viability counter screen (AID 1346981); also: nearly all actives have a fitted effect of over 30% in size; also: potency is read from the fitted curve at half-maximal effect
How it was run: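 Wild-type HepG2 cells (2,000/well) were allowed to settle for 5 hr at 37 C, 5% CO2, then dosed with compounds in DMSO by pin transfer. After 16 hr at 37 C, CellTiter-Fluor was added and fluorescence read 1 hr later.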

[20] = biological target: Nuclear receptor subfamily 1 group I member 2 (Homo sapiens) (UniProt O75469); experiment: CYP3A4 induction through human pregnane X receptor (PXR) by small molecules, qHTS assay (AID 1346984); also: nearly all actives have a fitted effect of over 40% in size
How it was run: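 DPX-2 cells (HepG2 co-transfected with PXR and CYP3A4 promoter-luciferase) treated with compounds 24 h at 37C; luciferin-IPA CYP3A4 substrate 3uM final added for 3 h, then One-Glo; luminescence read. qHTS format.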
% is scaled to controls: 0 for no effect and ±100 for the full control effect.

O=C(Nc1ccc(Br)cc1)c1cc(Br)cc(Br)c1O
active: Potency [2] 21.6 µM and 9.69 µM | Potency [3] 12.1 µM and 21.7 µM | Potency [5] 30.8 µM and 21.9 µM and 19 µM | Potency [6] 24.5 µM and 43.6 µM and 23.9 µM | Potency [9] 17.2 µM and 15.4 µM | Potency [11] 13.6 µM and 13.7 µM and 21.1 µM
inactive: outcome [1] | Potency [4] | Potency [7] | Potency [8] | Potency [10] | max activation [12] -12.3% | outcome [13]

CCOCN(C(=O)CCl)c1c(C)cccc1CC
inactive: outcome [1] | Potency [2] | Potency [3] | Potency [4] | Potency [5] | Potency [6] | Potency [7] | Potency [14] | Potency [8] | Potency [10]
active: Potency [9] 57.7 µM

CNC(=O)N(C)c1nnc(C(C)(C)C)s1
active: Potency [11] 54.5 µM
inactive: outcome [1] | Potency [15] | Potency [16] | Potency [3] | Potency [4] | Potency [5] | Potency [6] | outcome [17] | Potency [7] | Potency [14] | Potency [18] | Potency [8] | Potency [9] | Potency [10] | Potency [19]

c1nc[nH]n1
inactive: outcome [1] | Potency [15] | Potency [16] | Potency [3] | Potency [4] | Potency [5] | Potency [6] | outcome [17] | Potency [18] | Potency [8] | Potency [9] | Potency [10] | Potency [19] | Potency [11]

CCC(=O)O[C@H]1CC[C@H]2[C@@H]3CCC4=CC(=O)CC[C@]4(C)[C@H]3CC[C@]12C
inactive: outcome [1] | Potency [2] | Potency [3] | Potency [5] | Potency [6] | outcome [17] | Potency [18] | Potency [8] | Potency [9] | Potency [10] | Potency [19] | max activation [12] -2.06% | outcome [20] | outcome [13]

Cc1cccc(N)c1N
inactive: outcome [1] | Potency [15] | Potency [3] | Potency [4] | Potency [5] | Potency [6] | outcome [17] | Potency [7] | Potency [14] | Potency [18] | Potency [8] | Potency [9] | Potency [10] | Potency [19]
active: Potency [11] 26.4 µM and 54.5 µM

CCCCOCCOP(=O)(OCCOCCCC)OCCOCCCC
inactive: outcome [1] | Potency [2] | Potency [3] | Potency [4] | Potency [5] | Potency [6] | outcome [17] | Potency [18] | Potency [8] | Potency [10] | Potency [19]

Nc1ccc(-c2ccccc2)cc1
inactive: outcome [1] | Potency [2] | Potency [3] | Potency [4] | Potency [5] | Potency [6] | outcome [17] | Potency [7] | Potency [18] | Potency [8] | Potency [10] | Potency [19]
active: Potency [11] 28.1 µM and 30.6 µM
56 µM (active) and inactive: Potency [9]

O=[N+]([O-])c1ccc(O)c([N+](=O)[O-])c1
inactive: outcome [1] | Potency [16] | Potency [5] | Potency [6] | outcome [17] | Potency [7] | Potency [14] | Potency [8] | Potency [10] | Potency [11]
active: Potency [9] 48.8 µM and 54.5 µM | Potency [19] 54.7 µM and 61.1 µM

COC(=O)c1sccc1S(=O)(=O)NC(=O)Nc1nc(C)nc(OC)n1
inactive: outcome [1] | Potency [16] | Potency [3] | Potency [4] | Potency [5] | Potency [6] | outcome [17] | Potency [7] | Potency [18] | Potency [8] | Potency [9] | Potency [10] | Potency [19] | Potency [11]

Cc1ccc(N)c(N)c1
active: Potency [11] 8.66 µM and 19.3 µM
inactive: Potency [2] | Potency [15] | Potency [4] | Potency [5] | Potency [6] | outcome [17] | Potency [18] | Potency [8] | Potency [10] | Potency [19]

— PubChem BioAssay (Tox21)
